# Screening results: PubChem, several laboratories
# Sa ugtP lethal = compounds lethal to S. aureus RN4220 ugtP deletion mutant; OD600 growth, 16 h; growth inhibition, % (concentration not given with the values); 0.54% of 330,000 active; AID 1259309; in the data active = growth inhibition above about 68%;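 note: plate controls were untreated wells for no effect and antibiotic for full effect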
# SARS 3CLpro inh-1 = SARS-CoV 3CLpro protease inhibition; recombinant SARS-CoV 3CLpro, quenched FRET peptide cleavage; inhibition, % at 6 µM; 0.14% of 290,000 active; in the data active = inhibition above about 12%
# RN4220 kill = kills Staphylococcus aureus RN4220. 0.33% of 330,000 active. S. aureus RN4220 growth, OD600, 16 h. inhibition, % (no concentration beside the values). AID 1259311; in the data active = inhibition above about 85%;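 note: plate controls were untreated cells for no effect and reference antibiotic for full effect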
# BJeLR lethal = kills HRASV12-expressing BJeLR cells. BJeLR (HRASV12) viability, CellTiter-Glo ATP luminescence, 48 h. inhibition, % (no concentration beside the values). 0.17% of 300,000 active. AID 1554; in the data active = inhibition above about 50%
# PfHsp40 rescue = compounds rescuing yeast from Plasmodium falciparum HSP40 toxicity; S. cerevisiae expressing PfHsp40, growth rescue, ATP luminescence; growth rescue, % at 12.5 µM; 0.68% of 340,000 active; in the data active = growth rescue above about 28%, passing the limit was not always enough;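 note: yeast W303a lacking pdr1 and pdr3 grown in galactose medium; growth measured after three days at 30 °C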
# SARS 3CLpro inh-2 = confirmation of SARS coronavirus 3C-like protease inhibitors; inhibition, % at 6 µM; 36% of 380 active; QFRET protease activity assay, 3CLpro; shares compounds with SARS 3CLpro inh-1; in the data active = inhibition above about 13%
# Active calls of the source: *; x = no result given. Rows were chosen to be rich in hits. Some 1.3% of all compounds tested hit in one or more screens of this group.
SMILES,Sa ugtP lethal,SARS 3CLpro inh-1,RN4220 kill,BJeLR lethal,PfHsp40 rescue,SARS 3CLpro inh-2
O=C(O)c1cccc(-n2c(/C=C/c3ccccc3)nc3ccccc3c2=O)c1,100*,-7,97*,-1,1,x
COc1ccc(C(=O)N2CCN(C3CCC(c4ccccc4)CC3)CC2)cc1OC (stereo unspecified),3,0,1,-8,1,x
Cn1c(CNc2ccc(Cl)cc2)nnc1SCC#N,11,4,2,-3,-1,x
COc1ccc(COc2ccc(C3C(S(=O)(=O)c4ccccc4)CON3C)cc2OC)cc1 (stereo unspecified),9,14*,3,4,2,4
CCn1nc(NS(=O)(=O)c2ccccc2)c2cc3cc(C)ccc3nc21,-11,12*,-4,6,1,1
CC(=O)c1c(C)[nH]c(C(=O)OCC(=O)N2CCN(S(=O)(=O)c3ccc(C)cc3C)CC2)c1C,-3,3,-2,4,-1,x
O=C(O)c1cc(NN=C2c3ccccc3-c3ccccc32)ccc1Cl,x,14*,x,2,138*,11
O=C(CN1CCOCC1)NN=Cc1c(O)ccc2ccccc12,10,x,8,x,x,x
COc1ccc(C=NNC(=O)CCCOc2ccc(Cl)cc2Cl)cc1[N+](=O)[O-],-28,x,-6,x,x,x
